HPGD inh = blocks human HPGD enzyme activity; P15428; purified HPGD, NADH fluorescence kinetic, PGE2 substrate; Potency, µM, usual class: inhibitors; 4.3% of 150,000 active; active = well fitted inhibition curve with a large enough effect, not every such curve was filed as active; inconclusive = small, poorly fitted or top-dose-only effect, or another doubt; inactive = no such curve, though single readings can be large or run the other way
Target sequence (P15428 whole entry, looked up): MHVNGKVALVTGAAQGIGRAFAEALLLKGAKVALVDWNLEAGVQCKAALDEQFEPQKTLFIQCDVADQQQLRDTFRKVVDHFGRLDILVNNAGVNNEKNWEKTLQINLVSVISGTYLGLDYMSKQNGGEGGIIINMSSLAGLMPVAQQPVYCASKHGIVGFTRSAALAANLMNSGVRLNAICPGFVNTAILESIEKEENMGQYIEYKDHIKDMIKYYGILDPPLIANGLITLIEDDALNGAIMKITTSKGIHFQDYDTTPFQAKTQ
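20 nM HPGD preincubated 15 min at room temperature with compound in 50 mM Tris-HCl pH 8, 0.01% Tween 20. Started with 1 mM NAD+ and 30 uM prostaglandin E2; NADH fluorescence (360/450 nm) read 5 times over 30-s intervals, last minus first.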
CBFb-RUNX1 inh = blocks binding between human CBF-beta and RUNX1 | 230,000 tested, under 10 active | AlphaScreen CBFb-His/RUNX1-biotin binding, biochemical | Potency, µM (titrated, usually from 59.8 µM), usual class: inhibitors | AID 1477
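Interaction loss through any mechanism counts as activity. Pre-formed complex of His-CBF-beta and biotin-RUNX1 (30 nM apiece) is incubated with compound 15 min, then with 50 ng nickel and 50 ng streptavidin beads for 90 min before AlphaScreen detection.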
HTT cytoprotect = cytoprotection in Huntington HTT-Q103 PC12 cell model | PC12 HTT-Q103 induced, cytoprotection, ATP luminescence, 40 h | Potency, µM (titrated, usually from 56.4 µM), hits mostly activators | 0.14% of 230,000 active; also: nearly all actives have a fitted effect of over 45% in size
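Rat PC12, Q103 Htt exon1-GFP fusion, ecdysone promoter; tebufenozide inducer 100 nM final; compound titration; qHTS, 1500 cells/well; ATPlite luminescent read.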
KDM4E inh = JMJD2E (human) inhibition. AID 2147. Potency, µM (top dose mostly 57.1 µM), hits mostly inhibitors. 1.6% of 230,000 active. B2RXH2. JMJD2E catalytic domain, FDH-coupled NADH fluorescence (FDH is formaldehyde dehydrogenase); also: nearly all actives have a fitted effect of over 50% in size
Target sequence (B2RXH2 1-337 limits assumed): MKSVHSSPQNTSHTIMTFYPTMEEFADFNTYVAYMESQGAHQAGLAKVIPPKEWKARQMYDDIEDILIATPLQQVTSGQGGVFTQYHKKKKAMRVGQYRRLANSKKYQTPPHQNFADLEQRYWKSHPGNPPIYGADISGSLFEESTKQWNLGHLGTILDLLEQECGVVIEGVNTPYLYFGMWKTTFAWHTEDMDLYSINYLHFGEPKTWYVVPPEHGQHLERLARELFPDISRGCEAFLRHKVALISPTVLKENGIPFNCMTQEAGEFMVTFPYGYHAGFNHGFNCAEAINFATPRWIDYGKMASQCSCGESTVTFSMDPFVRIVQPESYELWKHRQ
HTT aggregate = mutant huntingtin aggregation inhibition; Potency, µM (top dose mostly 46.1 µM), most hits filed as inhibitors; 1.1% of 220,000 active; AID 1688; PC12 HttQ103-GFP aggregates, Acumen cytometry, 40 h; also: nearly all actives have a fitted effect of over 60% in size
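PC12 cells with ecdysone-inducible HTT exon1 Q103-GFP, induced by 100 nM tebufenozide, given compounds in a concentration series. GFP aggregates (1–25 um, 6 SD above background) counted in lysates by laser-scanning cytometry, 488 nm excitation.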
ALDH1A1 block = ALDH1A1 (human) enzyme inhibition. P00352. AID 1030. 7.3% of 220,000 active. Potency, µM (titrated, usually from 75.3 µM), usual class: inhibitors. Purified ALDH1A1, NADH fluorescence, propionaldehyde substrate; active = well fitted inhibition curve with a large enough effect, not every such curve was filed as active; inconclusive = small, poorly fitted or top-dose-only effect, or another doubt; inactive = no such curve, though single readings can be large or run the other way
Of the large screens only hits and unclear results are named; the others gave an inactive call. Rows were chosen to be rich in hits. Some 9.8% of all compounds tested hit in one or more screens of this group. Unless noted, calls follow the shape of the dose curve; as a rule, active = well fitted curve in the direction sought with a large enough effect; inconclusive = small, poorly fitted or top-dose-only effect, or another doubt; inactive = no such curve, though single readings can be large; an effect the other way counts as inactive or inconclusive.

O=C(CCC1CCCC1)Nc1cccc(Cc2ccncc2)c1	none (no result: HPGD inh, HTT cytoprotect, HTT aggregate)
Cc1nc(SC2CCOC2=O)c2c(C)c(C)sc2n1 (configuration not stated)	ALDH1A1 block 22.4µM
CC(=O)c1sc(N/N=C\c2cccc(Br)c2)nc1C	HPGD inh 28.2µM, ALDH1A1 block 25.1µM
Cc1cc(F)ccc1NC(=O)c1ccc(NS(=O)(=O)c2cc(C(C)(C)C)ccc2C)cc1	ALDH1A1 block 2.5µM
NC(=O)C1=C[C@H](c2ccc(Br)cc2)C[C@H](OCc2ccc(CO)cc2)O1	KDM4E inh inconclusive, ALDH1A1 block inconclusive (no result: HPGD inh)
Cc1noc(C)c1C(=O)N1CCC[C@@]2(CCN(C(=O)Nc3cccc(F)c3)C2)C1	none (no result: CBFb-RUNX1 inh, KDM4E inh, HTT aggregate)
COc1ccccc1C1NC=C([N+](=O)[O-])C=C1[N+](=O)[O-] (configuration not stated)	HPGD inh 3.5µM, HTT aggregate inconclusive, ALDH1A1 block 8.9µM (no result: HTT cytoprotect)
COc1cccc(/C=N/NC(=O)C(=O)NCc2cccnc2)c1OC	ALDH1A1 block 16µM (no result: HPGD inh)
Cc1ccc(NC2=C/C(=N\S(=O)(=O)c3cccs3)c3ccccc3C2=O)c(C)c1	HTT aggregate 2.2µM (no result: CBFb-RUNX1 inh)
CCCCc1ccc(NC=C2C(=O)OC3(CCCCC3)OC2=O)cc1	HTT aggregate inconclusive, ALDH1A1 block inconclusive
CCOC(=O)N/N=C(C)/C=C/c1ccco1	ALDH1A1 block 10µM
CC(C)CO/N=C1/C[C@@H](O)[C@@H](O)[C@@H]2[C@@H]3C(=O)N(Cc4ccccc4)C(=O)[C@H]3CC[C@@H]12	HTT cytoprotect 2.82µM (no result: HPGD inh, KDM4E inh, HTT aggregate)
Cc1ccc(C(=O)Nc2ccc(N3CCN(C)CC3)nc2)cc1	none (no result: HPGD inh)
C=CCn1c(C)cc(C2=NNC(=Nc3ccc(C)cc3)SC2)c1C	none (no result: HPGD inh)
O=C(Nc1c2c(nc3ccccc13)CCCC2)c1ccccc1Cl	none
CCCC(CCC)=NNC(=O)CN(Cc1ccccc1)S(=O)(=O)c1ccccc1	ALDH1A1 block 8.9µM
Oc1c(C(Nc2ccccn2)c2ccccn2)ccc2cccnc12 (configuration not stated)	CBFb-RUNX1 inh inconclusive, KDM4E inh inconclusive, HTT aggregate 2.8µM
CC1CCc2cccc3c2N1c1cc(C#N)c(C#N)cc1O3 (configuration not stated)	CBFb-RUNX1 inh inconclusive
CC(C)(C)c1cc(-c2csc(Nc3ccccc3)[n+]2Cc2ccc(C(=O)O)cc2)cc(C(C)(C)C)c1O	none (no result: HPGD inh, ALDH1A1 block)
CCOC(=O)c1ccc(N2C(=O)CC(Nc3ccc(CCO)cc3)C2=O)cc1 (configuration not stated)	KDM4E inh inconclusive, HTT aggregate inconclusive, ALDH1A1 block 15.8µM
CS(=O)(=O)Nc1ccc(C(=O)NCC2CCCO2)cc1 (configuration not stated)	none
CCN(CC)c1nc(N)c2c(N)n(-c3ccccc3C)c(=S)c(C#N)c2c1C#N	HPGD inh 20µM, ALDH1A1 block inconclusive
N#C/C=C1/NC(=O)c2ccccc2S1	HPGD inh 2.2µM
C=C(C)CSC1=C(C#N)C(c2ccccc2)CC(=O)N1 (configuration not stated)	HPGD inh 25µM, ALDH1A1 block 6.3µM (no result: CBFb-RUNX1 inh, HTT cytoprotect, KDM4E inh, HTT aggregate)
Cc1ccc(C(=O)OCC(=O)c2ccc(Cl)s2)s1	HPGD inh 16µM, ALDH1A1 block inconclusive
CC(C)N(C(=O)CSc1nc2ccccc2n1Cc1ccc(F)cc1)C(C)C	ALDH1A1 block 25µM
COc1cc(OC)c(C2CC(=O)N3CN(C)CSC3=C2C#N)cc1OC (configuration not stated)	HPGD inh 8.91µM, ALDH1A1 block 8.91µM
C/C(O)=C(\C#N)c1nnc2n1CCCCC2	KDM4E inh inconclusive, ALDH1A1 block inconclusive
CN(C)c1nc(N(C)C)nc(N(C#N)CN2C(=O)c3ccccc3S2(=O)=O)n1	ALDH1A1 block 20µM (no result: HPGD inh)
CCOc1ccc(NC(=O)c2cccnc2C(=O)O)cc1	KDM4E inh inconclusive, ALDH1A1 block 22.4µM
COc1ccc(N=Cc2nc(-c3ccccc3)oc2OC(=O)c2ccccc2)cc1	HPGD inh 22µM, ALDH1A1 block inconclusive
CCCc1c(C(=O)NNc2ccc(C)cc2)cnn1-c1ccccc1	ALDH1A1 block 14µM (no result: HPGD inh)
CCCSc1nc(-n2ncc(C#N)c2N)c2c3c(sc2n1)CCC(C)C3 (configuration not stated)	HPGD inh inconclusive, KDM4E inh inconclusive, HTT aggregate inconclusive, ALDH1A1 block 3.98µM
CSc1ccc(/C=C/C(=O)OCC(=O)N(C)CCC#N)cc1	KDM4E inh inconclusive, ALDH1A1 block inconclusive (no result: HPGD inh)
CCS(=O)(=O)N1CCN(c2ccc(C(=O)N3CCOCC3)cc2[N+](=O)[O-])CC1	none (no result: HPGD inh, ALDH1A1 block)
Cc1ccc(CNC(=O)c2ccc(S(=O)(=O)Nc3c(C)n(C)n(-c4ccccc4)c3=O)cc2)cc1	none (no result: HPGD inh, ALDH1A1 block)
CCOC(=O)c1c(-c2ccc(C)cc2)csc1NC(=O)C1CCCO1 (configuration not stated)	ALDH1A1 block inconclusive
CCOCCCn1c(=S)[nH]c2cc(C(=O)NCCCN(CC)CC)ccc2c1=O	ALDH1A1 block inconclusive (no result: HPGD inh)
S=C(Nc1ccc2c(c1)OCO2)Nc1ccc2c(c1)OCO2	ALDH1A1 block inconclusive
Cc1ccc(/C=N/n2c(-c3ccc(Cl)cc3)n[nH]c2=S)s1	none (no result: HPGD inh)
CC(C)(C)C(=O)CSc1ncnc2c1cnn2-c1ccccc1	HTT cytoprotect inconclusive, HTT aggregate inconclusive (no result: HPGD inh, ALDH1A1 block)
O=C1OC2(O)C3C4C=CC(C4)C3C(=O)N2c2ccccc21 (configuration not stated)	none (no result: HPGD inh, ALDH1A1 block)
CC(=O)Nc1ccc(S(=O)(=O)Oc2ccccc2N2CCCCC2)cc1	none (no result: HPGD inh, ALDH1A1 block)
Oc1c(C=Nc2ccccc2)sc2ccccc12	KDM4E inh inconclusive, ALDH1A1 block inconclusive (no result: HPGD inh)
COc1cc(-c2nnc(SCc3cc(=O)oc4cc(C)ccc34)o2)cc(OC)c1OC	HPGD inh inconclusive, HTT aggregate inconclusive, ALDH1A1 block 6.3µM
Cn1cccc1/C=N/NC(=O)C(O)c1ccccc1 (configuration not stated)	KDM4E inh 25µM (no result: HPGD inh, ALDH1A1 block)
CCn1ncc(CNC(=O)C2(C)CC2(Cl)Cl)c1C (configuration not stated)	HPGD inh 11µM
Cc1ccc(S(=O)(=O)NC(=O)O[C@@H]2C(=O)c3cc(Br)ccc3O[C@H]2c2ccc3c(c2)OCO3)cc1	none (no result: HTT aggregate)
COc1ccc(-c2nnc3sc(-c4ccccc4OC)nn23)cc1	HPGD inh inconclusive
Cc1ccc(C)c(SCC(=O)NCc2ccco2)c1	HPGD inh 7.9µM, ALDH1A1 block inconclusive
NC(=O)C1CCN(C2CC(=O)NC2=O)CC1 (configuration not stated)	none (no result: HPGD inh)
Cc1cc(C)cc(NC(=O)CN2CCN(c3ncccn3)CC2)c1	ALDH1A1 block inconclusive
CCn1c(SCC#N)nc2ccccc2c1=O	none (no result: HPGD inh, ALDH1A1 block)
Cc1ccccc1NC(=O)c1csc2c1CCCC2	HPGD inh 16µM, ALDH1A1 block inconclusive
COCCn1c(N)c(N(Cc2ccccc2)C(=O)c2cc3ccccc3o2)c(=O)[nH]c1=O	none (no result: HPGD inh)

High-throughput results from PubChem.
